Compound activity: PubChem, NMMLSC
An excerpt weighted towards active compounds, which were near 1.2% of everything screened.
RGS16-Gao HTS = modulators of RGS16 binding to Galphao, primary screen, biochemical, human proteins, multiplexed bead flow cytometry | binding response (% of control), % at 10 µM | bead-based flow cytometry RGS16-Galphao binding, fluorescence; actives lie on both sides | AID 1441, 2008 | Regulator of G-protein signaling 16 (Homo sapiens) + Guanine nucleotide-binding protein … | 0.38% of 220,000 active;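 also: Galphao activated by GDP with aluminum fluoride before binding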
RGS4-Gao reg = modulators of RGS4 binding to Galphao, primary screen, biochemical, multiplexed bead flow cytometry. actives lie on both sides. 0.33% of 220,000 active. binding response (% of control), % at 10 µM. AID 1415, 2008. Guanine nucleotide-binding protein G(o) subunit alpha (Homo sapiens), P09471; in the data active = binding response below about 49% or above about 150%; inactive = in between;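 also: fluorescent Galphao activated with aluminum fluoride binding bead-coupled RGS4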
Target sequence (P09471 whole entry, looked up): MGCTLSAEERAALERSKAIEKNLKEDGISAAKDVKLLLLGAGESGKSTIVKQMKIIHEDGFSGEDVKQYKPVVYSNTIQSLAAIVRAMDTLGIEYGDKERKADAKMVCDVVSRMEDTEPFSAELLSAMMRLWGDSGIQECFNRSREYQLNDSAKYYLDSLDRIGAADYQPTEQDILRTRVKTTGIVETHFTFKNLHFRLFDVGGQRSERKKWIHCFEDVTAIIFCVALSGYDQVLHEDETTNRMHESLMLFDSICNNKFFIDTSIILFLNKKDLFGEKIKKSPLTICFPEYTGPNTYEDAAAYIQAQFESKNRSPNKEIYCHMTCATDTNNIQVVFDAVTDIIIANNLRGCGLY
RGS7-Gao = RGS7-Galphao binding modulators, primary screen, biochemical, multiplexed bead flow cytometry. Guanine nucleotide-binding protein G(o) subunit alpha (Homo sapiens), P09471. actives lie on both sides. binding response (% of control), % at 10 µM. 0.35% of 220,000 active. AID 1439, 2008; in the data active = binding response below about 49% or above about 150%; inconclusive = no clear call, values can overlap the other calls; inactive = in between;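 also: fluorescent Galphao held in activated GDP-AlF4 state binding bead-coupled RGS7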
Avidin bead fluor = green autofluorescence of compounds with avidin beads – biophysical, 488/530 nm, flow cytometry, artefact control, profiling panel. compound fluorescence 488/530 nm; stronger effect = higher value. fluorescence (KMESF) at 10 µM. 0.38% of 220,000 active; in the data active = fluorescence above about 47
GSH bead fluor = compound fluorescence on glutathione beads, profiling panel, artefact control, biophysical, 488/530 nm, flow cytometry; fluorescence (KMESF) at 10 µM; AID 1776, 2009; GSH beads flow cytometry, compound fluorescence 488/530 nm; stronger effect = higher value; 0.25% of 190,000 active; in the data active = fluorescence above about 89;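 also: glutathione beads carrying GST-tagged Bcl family fusion proteins plus one bare bead set; values are compound well signal with DMSO vehicle wells as background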
RGS8-Gao reg = RGS8-Galphao binding modulators, primary screen, biochemical, multiplexed bead flow cytometry; AID 1423, 2008; Guanine nucleotide-binding protein G(o) subunit alpha (Homo sapiens), P09471; 0.34% of 220,000 active; actives lie on both sides; response (percent of control binding), % at 10 µM; in the data active = response below about 60% or above about 140%; inactive = in between;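 also: Galphao activated as the GDP aluminium fluoride complex binding bead-coupled RGS8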
RGS-Gao = modulators of RGS–Galpha-o binding, primary screen, biochemical, multiplexed beads, flow cytometry, RGS4/7/8/16/19. multiplexed bead flow cytometry. RGS4–Galpha-o binding response, % at 10 µM. shares compounds with RGS16-Gao HTS. 99% of 1,600 active;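 also: fluorescently labeled Galpha-o bound to GDP with aluminium fluoride binding biotinylated RGS beads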
Biotin-avidin = disruption of biotin probe capture by avidin, counter-screen for RGS protein interaction modulators, biochemical, flow cytometry, bead-based; shares compounds with RGS16-Gao HTS; streptavidin beads, fluorescein-biotin binding; inhibition, % at 10 µM; 1,700 tested, under 10 active; AID 1783, 2009;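 active = inhibition above 50%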;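 also: median green fluorescence of gated singlet beads compared with DMSO control wells; 0% = DMSO wells and 100% = complete loss of bead fluorescence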
RGS8-Gao single = RGS8-Galphao binding modulators, confirmation, biochemical, multiplexed bead flow cytometry, single concentration; shares compounds with RGS16-Gao HTS; bead-based flow cytometry RGS8-Galphao binding, fluorescence; actives lie on both sides; binding response (% of control), % at 10 µM; 3% of 1,700 active; in the data active = binding response below about 72% or above about 130%; inactive = in between;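 also: Galphao activated as GDP AlF4 complex before binding bead RGS8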
RGS7-Gao single = RGS7-Galphao binding modulators, confirmation, biochemical, multiplexed bead flow cytometry, single concentration; shares compounds with RGS16-Gao HTS; 7.8% of 1,700 active; response (percent of control binding), % at 10 µM; bead-based flow cytometry RGS7-Galphao binding; actives lie on both sides; in the data active = response below about 75% or above about 130%; inactive = in between;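 also: fluorescent Galphao activated with GDP and aluminum fluoride binding bead-coupled RGS7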
RGS16-Gao conf = modulators of RGS16-Galphao protein binding, confirmation, biochemical, single concentration, multiplexed bead flow cytometry; AID 1838, 2009; 4% of 1,700 active; bead-based flow cytometry; actives lie on both sides; response (% of control binding), % at 10 µM; shares compounds with RGS16-Gao HTS; in the data active = response below about 74% or above about 130%; inactive = in between;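 also: Galphao activated as the GDP aluminium fluoride complex binding bead-coupled RGS16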
RGS4-Gao single = modulators of RGS4-Galphao protein binding, confirmation, biochemical, single concentration, multiplexed bead flow cytometry. shares compounds with RGS16-Gao HTS. actives lie on both sides. binding response (% of control), % at 10 µM. 4% of 1,700 active; in the data active = binding response below about 74% or above about 130%; inactive = in between
RGS19-Gao conf = regulators of RGS19-Galphao binding, confirmation, biochemical, single point, multiplexed bead flow cytometry; shares compounds with RGS16-Gao HTS; bead-based flow cytometry RGS19-Galphao binding; actives lie on both sides; response (percent of control binding), % at 10 µM; 5% of 1,700 active; in the data active = response below about 50% or above about 160%; inactive = in between;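 also: 100% = no compound control and 0% = blank background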
Target sequence (P09471 whole entry, looked up): as above
Target sequence (P49795 whole entry, looked up): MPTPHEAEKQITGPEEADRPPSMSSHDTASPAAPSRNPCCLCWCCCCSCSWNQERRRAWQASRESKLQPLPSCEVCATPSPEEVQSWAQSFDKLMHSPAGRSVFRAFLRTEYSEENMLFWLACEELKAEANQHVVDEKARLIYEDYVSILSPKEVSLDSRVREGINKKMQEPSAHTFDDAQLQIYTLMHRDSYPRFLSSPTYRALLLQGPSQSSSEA
An asterisk follows results filed as active; [ ] = another dose, or the depositor's remark. Unless noted, no rule for the calls is given here.

How did FC(F)Sc1nc(-c2ccccc2)c(-c2ccccc2)n1C(F)F do in these assays?
RGS16-Gao HTS: 106.3; RGS4-Gao reg: 117.1; RGS7-Gao: 173.5*[activator]; Avidin bead fluor: 100*; GSH bead fluor: 19; RGS8-Gao reg: 100.0; RGS-Gao: 117.1*; Biotin-avidin: -1.0; RGS8-Gao single: 101.8; RGS7-Gao single: 96.8; RGS16-Gao conf: 99.9; RGS4-Gao single: 99.7; RGS19-Gao conf: 86.4

How did CCc1ccc(CCC(=O)Nc2nnc(C)s2)o1 do in these assays?
RGS16-Gao HTS: 92.0; RGS4-Gao reg: 93.5; RGS7-Gao: 90.7; Avidin bead fluor: 9; GSH bead fluor: 14; RGS8-Gao reg: 95.4

How did Cc1cc(C)n(C(N)=NC(=O)c2ccc([N+](=O)[O-])cc2)n1 do in these assays?
RGS16-Gao HTS: 35.7; RGS4-Gao reg: 34.9*; RGS7-Gao: inconclusive; Avidin bead fluor: 1; RGS8-Gao reg: 53.8*; Biotin-avidin: 0.7; RGS8-Gao single: 99.2; RGS7-Gao single: 95.3; RGS16-Gao conf: 98.7; RGS4-Gao single: 98.3; RGS19-Gao conf: 98.4

How did CCOC(=O)c1ccccc1NC(=O)Cn1cnc2c(nnn2-c2ccc(C)cc2)c1=O do in these assays?
RGS16-Gao HTS: 98.7; RGS4-Gao reg: 100.7; RGS7-Gao: 100.2; Avidin bead fluor: 7; GSH bead fluor: 18; RGS8-Gao reg: 99.8

What do the screens show for `CCCCOc1ccc(C(=O)N/C(=C/C=C/c2ccccc2)C(=O)NCCO)cc1`?
RGS16-Gao HTS: 103.8; RGS4-Gao reg: 100.7; RGS7-Gao: 99.5; Avidin bead fluor: 4; GSH bead fluor: 9; RGS8-Gao reg: 101.4

What do the screens show for `O=C(NCCN1CCN(S(=O)(=O)c2ccc([N+](=O)[O-])cc2)CC1)C(=O)Nc1ccccc1`?
RGS16-Gao HTS: 86.8; RGS4-Gao reg: 130.9; RGS7-Gao: 221.4*[activator]; Avidin bead fluor: 152*; GSH bead fluor: 25; RGS8-Gao reg: 89.3; RGS-Gao: 130.9*; Biotin-avidin: -1.6; RGS8-Gao single: 99.1; RGS7-Gao single: 102.2; RGS16-Gao conf: 101.4; RGS4-Gao single: 99.7; RGS19-Gao conf: 106.6

Results for CC(C)Cc1nnc(NC(=O)CSc2ccccn2)s1 ?
GSH bead fluor: 39; Biotin-avidin: -0.5; RGS8-Gao single: 101.8; RGS7-Gao single: 97.5; RGS16-Gao conf: 101.5; RGS4-Gao single: 99.0; RGS19-Gao conf: 104.9

How did O=C(O)c1ccc(Sc2nnc(-c3cccc(Br)c3)o2)c([N+](=O)[O-])c1 do in these assays?
RGS16-Gao HTS: 104.5; RGS4-Gao reg: 103.9; RGS7-Gao: 100.6; Avidin bead fluor: 8; GSH bead fluor: 4; RGS8-Gao reg: 103.1

What do the screens show for `COc1cc(C(=S)N2CCOCC2)ccc1OC(=O)c1cc([N+](=O)[O-])c(C)c([N+](=O)[O-])c1`?
RGS16-Gao HTS: 6.2*; RGS4-Gao reg: 85.7; RGS7-Gao: 91.2; Avidin bead fluor: 6; GSH bead fluor: 5; RGS8-Gao reg: 80.0; RGS-Gao: 85.7*; Biotin-avidin: -1.4; RGS8-Gao single: 102.0; RGS7-Gao single: 98.3; RGS16-Gao conf: 101.9; RGS4-Gao single: 100.7; RGS19-Gao conf: 94.6

What do the screens show for `c1ccc(Oc2cc(-c3ccccc3)nc(-c3ccccc3)n2)cc1`?
RGS16-Gao HTS: 18.8*; RGS4-Gao reg: 26.7*; RGS7-Gao: 18.1*; Avidin bead fluor: 4; GSH bead fluor: 10; RGS8-Gao reg: 38.6*; Biotin-avidin: 0.3; RGS8-Gao single: 97.3; RGS7-Gao single: 96.8; RGS16-Gao conf: 95.0; RGS4-Gao single: 97.4; RGS19-Gao conf: 104.8

How did O=C(CNCCN1CCOCC1)Nc1ccccc1Sc1ccccc1 do in these assays?
RGS16-Gao HTS: 227.3*[activator]; RGS4-Gao reg: 109.9; RGS7-Gao: 120.5; Avidin bead fluor: 13; GSH bead fluor: 5; RGS8-Gao reg: 132.2; RGS-Gao: 109.9*; Biotin-avidin: 0.3; RGS8-Gao single: 99.4; RGS7-Gao single: 88.0; RGS16-Gao conf: 99.3; RGS4-Gao single: 93.9; RGS19-Gao conf: 78.3

What do the screens show for `NS(=O)(=O)c1ccc(S(=O)(=O)N2CCCC2)cc1`?
RGS16-Gao HTS: 88.6; RGS4-Gao reg: 101.6; RGS7-Gao: 104.4; Avidin bead fluor: 7; GSH bead fluor: 25; RGS8-Gao reg: 97.0

What do the screens show for `CN(C)c1ccc2c(c1)Sc1cc(N(C)C)ccc1N2C(=O)c1ccccc1`?
RGS16-Gao HTS: 98.5; RGS4-Gao reg: 99.7; RGS7-Gao: inconclusive; Avidin bead fluor: 4; RGS8-Gao reg: 100.2

How did Cc1cc(NC(=O)c2cc(-c3cccs3)nc3ccccc23)no1 do in these assays?
RGS16-Gao HTS: 107.0; RGS4-Gao reg: 95.2; RGS7-Gao: 255.8*[activator]; Avidin bead fluor: 233*; GSH bead fluor: 18; RGS8-Gao reg: 97.3; RGS-Gao: 95.2*; Biotin-avidin: 4.9; RGS8-Gao single: 99.7; RGS7-Gao single: 94.0; RGS16-Gao conf: 102.1; RGS4-Gao single: 99.7; RGS19-Gao conf: 75.5
